# Calls of active or inactive are those of the source.
# Tests used:
# [1] = optical density shifts of acrAB sulA E. coli – strain DRC41, OD650, 48 h, E. coli filamentation inducer project, primary screen (AID 1152); conditions: higher = more signal, called active from +8 up or from −8 down;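 further: E. coli MC1000 strain DRC41 lacking acrAB efflux pump and sulA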
# [2] = probe aLefty1 binding on compound microarray – biochemical, small-molecule microarray, 635/667 nm fluorescence, primary screen (AID 1153); conditions: higher = more signal;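 further: score merges spot fluorescence with signal-to-noise ratio from the scanned slide images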
# [3] = plasmodial surface anion channel blockers, osmotic lysis – cell-based, P. falciparum Indochina, OD700, 1 h, primary screen (AID 1154); conditions: P. falciparum Indochina infected RBC osmotic lysis, higher = more signal, called active from +8 up or from −8 down
# [4] = plasmodial surface anion channel blockers, osmotic lysis – cell-based, P. falciparum Indochina, OD700, 2 h, primary screen (AID 1155);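 further: lysis reports solute entry through the parasite surface anion channel PSAC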; conditions: P. falciparum Indochina infected erythrocytes, higher = more signal, called active from +8 up or from −8 down
# [5] = changes in parasitized red cell lysis, either direction – P. falciparum Indochina, OD700, 3 h, PSAC antagonist project, primary screen (AID 1156); conditions: P. falciparum-infected erythrocytes, osmotic lysis, higher = more signal, called active from +8 up or from −8 down
# [6] = plasmodial surface anion channel blockers, osmotic lysis – cell-based, P. falciparum Indochina, OD700, 18 h, primary screen (AID 1157); conditions: P. falciparum Indochina infected erythrocytes, osmotic lysis OD700, 18 h; higher = more signal, called active from +8 up or from −8 down
# [7] = S6 kinase pathway phospho-S6 level changes – cell-based, A549, cytoblot, luminescence, serum-stimulated, primary screen (AID 1158); conditions: 5 h, higher = more signal;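 further: serum-stimulated A549 lung adenocarcinoma cells; signal is phosphorylated S6 detected by cytoblot immunostaining with HRP secondary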
# [8] = molecular target: NADPH oxidase 2 (Homo sapiens) (UniProt P04839); test: compounds shifting NOX2 Amplex Red fluorescence – cell-based, HEK293-NOX2, PMA-stimulated, NOX inhibitor project, primary screen (AID 1159); conditions: 45 min, higher = more signal, called active from +8 up or from −8 down; further: test concentration not given here
# [9] = molecular target: NADPH oxidase 4 (Homo sapiens) (UniProt Q9NPH5); test: compounds shifting NOX4 Amplex Red fluorescence – cell-based, HEK293-NOX4, tetracycline-induced, NOX inhibitor project, primary screen (AID 1160); conditions: HEK293-NOX4, Amplex Red H2O2 fluorescence, 45 min; higher = more signal, called active from +8 up or from −8 down
# [10] = molecular target: NADPH oxidase 5 (Homo sapiens) (UniProt Q96PH1); test: compounds shifting NOX5 Amplex Red fluorescence – cell-based, HEK293-NOX5, NOX inhibitor project, primary screen (AID 1161); conditions: HEK293-NOX5, ionomycin, 45 min, higher = more signal
# [11] = compound effects on lung adenocarcinoma cell viability – A549, calcein-AM fluorescence, 48 h, basal, profiling panel (AID 1162); conditions: higher = more signal; further: test concentration not given here
# [12] = compound effects on differentiated 3T3-L1 adipocyte viability – cell-based, 3T3-L1 adipocytes, calcein-AM fluorescence, 48 h, basal, profiling panel (AID 1163); conditions: 3T3-L1 adipocytes viability, higher = more signal; further: test concentration not given here
# [13] = compound effects on hepatocellular carcinoma cell viability – HepG2, calcein-AM fluorescence, 48 h, basal, profiling panel (AID 1164); conditions: higher = more signal; further: test concentration not given here
# [14] = compound effects on multiple myeloma cell viability – MM1S, calcein-AM fluorescence, 48 h, basal, profiling panel (AID 1165); conditions: higher = more signal; further: test concentration not given here
# [15] = calcein-AM signal in unstimulated myeloma cells – cell-based, calcein-AM fluorescence, 48 h, PK04 Diversity Set, profiling panel (AID 1166); conditions: RPMI8226 myeloma viability, higher = more signal;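 further: cells grown under basal conditions without added stimulus; test concentration not given here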
# [16] = JC-1 mitochondrial signal, unstimulated HepG2 cells – cell-based, JC-1 fluorescence, 24 h, 100 nL compound, profiling panel (AID 1167); conditions: HepG2 mitochondrial potential, higher = more signal; further: test concentration not given here
# [17] = JC-1 mitochondrial signal, unstimulated adipocytes – cell-based, JC-1 fluorescence, 3T3-L1 adipocytes, 24 h, 100 nL compound, profiling panel (AID 1168); conditions: JC-1 mitochondrial fluorescence, higher = more signal, called active from +8 up or from −8 down; further: test concentration not given here
# [18] = JC-1 mitochondrial signal, unstimulated myeloma cells – cell-based, JC-1 fluorescence, RPMI8226, 24 h, 100 nL compound, profiling panel (AID 1169); conditions: JC-1 mitochondrial potential fluorescence, higher = more signal; further: test concentration not given here
# [19] = JC-1 mitochondrial signal, unstimulated MM1S myeloma – cell-based, JC-1 fluorescence, 24 h, 100 nL compound, profiling panel (AID 1170); conditions: MM1S mitochondrial potential, higher = more signal; further: test concentration not given here
# [20] = resazurin metabolic signal in A549 cells – cell-based, resazurin fluorescence, 24 h, PK04 Diversity Set, profiling panel (AID 1171); conditions: A549 viability, higher = more signal, called active from +8 up or from −8 down; further: test concentration not given here
# Sequence of NADPH oxidase 4 (Homo sapiens) (Q9NPH5 whole entry, looked up): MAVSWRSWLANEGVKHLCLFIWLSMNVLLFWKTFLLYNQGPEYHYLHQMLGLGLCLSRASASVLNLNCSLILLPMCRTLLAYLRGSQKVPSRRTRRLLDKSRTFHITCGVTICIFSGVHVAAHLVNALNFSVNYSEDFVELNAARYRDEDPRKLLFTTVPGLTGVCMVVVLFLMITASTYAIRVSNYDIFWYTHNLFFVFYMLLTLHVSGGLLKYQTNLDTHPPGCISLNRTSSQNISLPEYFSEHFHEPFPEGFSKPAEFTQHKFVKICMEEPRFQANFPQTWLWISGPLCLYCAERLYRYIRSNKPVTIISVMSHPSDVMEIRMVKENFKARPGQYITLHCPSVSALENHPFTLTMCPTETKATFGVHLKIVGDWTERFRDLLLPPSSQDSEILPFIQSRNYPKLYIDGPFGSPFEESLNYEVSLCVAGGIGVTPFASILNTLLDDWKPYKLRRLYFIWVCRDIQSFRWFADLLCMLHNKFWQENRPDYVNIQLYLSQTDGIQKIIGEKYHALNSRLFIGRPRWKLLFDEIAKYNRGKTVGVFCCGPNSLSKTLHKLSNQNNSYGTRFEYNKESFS
# Sequence of NADPH oxidase 2 (Homo sapiens) (P04839 whole entry, looked up): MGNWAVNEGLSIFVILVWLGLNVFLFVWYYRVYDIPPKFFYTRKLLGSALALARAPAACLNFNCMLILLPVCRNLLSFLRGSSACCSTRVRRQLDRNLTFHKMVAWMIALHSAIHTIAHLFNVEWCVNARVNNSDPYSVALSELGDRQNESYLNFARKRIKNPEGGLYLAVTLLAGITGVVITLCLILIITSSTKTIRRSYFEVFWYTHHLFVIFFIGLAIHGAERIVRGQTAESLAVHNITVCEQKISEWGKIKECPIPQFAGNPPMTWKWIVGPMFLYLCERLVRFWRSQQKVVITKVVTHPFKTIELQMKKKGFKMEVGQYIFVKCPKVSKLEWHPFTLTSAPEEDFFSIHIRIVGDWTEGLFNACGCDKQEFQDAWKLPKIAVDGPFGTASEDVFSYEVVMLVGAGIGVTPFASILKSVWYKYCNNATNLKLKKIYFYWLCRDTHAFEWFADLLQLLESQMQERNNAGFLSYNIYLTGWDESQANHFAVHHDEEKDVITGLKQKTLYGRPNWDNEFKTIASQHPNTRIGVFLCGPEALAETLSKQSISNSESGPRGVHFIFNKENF
# Sequence of NADPH oxidase 5 (Homo sapiens) (Q96PH1 whole entry, looked up): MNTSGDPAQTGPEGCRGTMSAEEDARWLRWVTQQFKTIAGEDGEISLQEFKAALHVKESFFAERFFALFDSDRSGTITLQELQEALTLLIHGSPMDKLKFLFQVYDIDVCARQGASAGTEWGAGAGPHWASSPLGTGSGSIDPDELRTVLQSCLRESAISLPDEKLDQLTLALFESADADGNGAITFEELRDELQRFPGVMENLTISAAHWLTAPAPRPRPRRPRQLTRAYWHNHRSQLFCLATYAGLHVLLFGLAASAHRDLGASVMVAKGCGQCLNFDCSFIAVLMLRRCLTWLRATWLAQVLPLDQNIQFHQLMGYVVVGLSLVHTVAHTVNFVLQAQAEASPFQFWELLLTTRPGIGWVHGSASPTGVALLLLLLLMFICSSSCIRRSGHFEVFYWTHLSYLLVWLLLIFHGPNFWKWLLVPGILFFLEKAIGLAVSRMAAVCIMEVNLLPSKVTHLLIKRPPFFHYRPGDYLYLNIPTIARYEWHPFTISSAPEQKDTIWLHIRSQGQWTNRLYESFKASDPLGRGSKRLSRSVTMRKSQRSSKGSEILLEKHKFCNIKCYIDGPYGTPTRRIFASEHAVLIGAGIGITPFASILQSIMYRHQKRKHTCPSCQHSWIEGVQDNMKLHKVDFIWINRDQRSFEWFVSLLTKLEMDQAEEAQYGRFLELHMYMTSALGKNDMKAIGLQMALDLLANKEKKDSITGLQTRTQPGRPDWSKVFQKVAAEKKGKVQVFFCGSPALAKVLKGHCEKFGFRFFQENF
Structure (SMILES),z-score [1],composite z-score [2],z-score [3],z-score [4],z-score [5],z-score [6],z-score [7],z-score [8],z-score [9],z-score [10],z-score [11],z-score [12],z-score [13],z-score [14],z-score [15],z-score [16],z-score [17],z-score [18],z-score [19],z-score [20]
O=C1O[C@@H](c2ccccc2)[C@@H](c2ccccc2)N2[C@@H](c3ccccc3OCCO)[C@]3(C(=O)Nc4ccc(C#CC5=CCCCC5)cc43)[C@@H](C(=O)N3CCCCCCC3)[C@H]12,-0.511 (inactive),2.96,-0.0047 (inactive),0.0859 (inactive),-0.339 (inactive),0.68 (inactive),-0.359,0.624 (inactive),0.55 (inactive),-0.797,-1.66,0.25,0.297,-3.09,-2.79,1.19,-1.85 (inactive),-0.715,-1.75,-0.312 (inactive)
CN(C)CCCCCCNC(=O)[C@H]1C[C@H]2C(=O)N3CCC[C@H]3C(=O)N2[C@H]1c1ccc(O)cc1,1.47 (inactive),0.0811,0.89 (inactive),0.326 (inactive),-0.664 (inactive),0.253 (inactive),-0.549,0.544 (inactive),-1.28 (inactive),-0.0199,-0.79,0.627,-0.952,-0.567,-0.554,0.661,0.597 (inactive),0.262,0.538,-0.636 (inactive)
C=CCOC(=O)[C@H]1[C@@H]2C(=O)O[C@@H](c3ccccc3)[C@@H](c3ccccc3)N2[C@@H](c2ccc(OCCOC(=O)[C@H]3C[C@H]4C(=O)N[C@@H](CCCCNC(C)=O)C(=O)N4[C@H]3c3cccc(OCCO)c3)cc2)[C@]12C(=O)Nc1ccccc12,-0.0842 (inactive),0.179,3.6 (inactive),1.52 (inactive),3.95 (inactive),1.01 (inactive),-0.116,2.19 (inactive),1.93 (inactive),0.8,-0.112,0.457,-0.696,-0.297,0.728,-0.235,1.91 (inactive),-0.0898,-0.67,0.319 (inactive)
O=C(NC1CC1)[C@@H]1c2ccccc2C(=O)N(Cc2ccccc2Cl)[C@H]1c1ccc(CO)cc1,4.2 (inactive),0.208,3.45 (inactive),0.652 (inactive),-1.05 (inactive),0.204 (inactive),2.67,-1.1 (inactive),0.54 (inactive),0.33,3.23,1.4,2.25,-0.867,0.97,2.95,0.623 (inactive),-0.566,1.41,1.76 (inactive)
C=CCOC(=O)[C@H]1[C@@H]2C(=O)O[C@@H](c3ccccc3)[C@@H](c3ccccc3)N2[C@@H](c2ccc(OCCOC(=O)[C@@H]3C[C@@H]4C(=O)N[C@@H](CCCCNC(C)=O)C(=O)N4[C@@H]3c3ccc(O)cc3)cc2)[C@]12C(=O)Nc1ccccc12,-0.226 (inactive),0.379,3.21 (inactive),1.61 (inactive),4.15 (inactive),0.841 (inactive),-0.0842,1.56 (inactive),0.962 (inactive),0.576,-0.41,1.85,-0.578,-0.0774,-0.133,-1.7,0.703 (inactive),-0.611,-0.95,-1.57 (inactive)
CCOC(=O)C[C@H]1[C@H](OC(=O)c2ccc(C(=O)c3ccccc3)cc2)[C@@H](NC(=O)CC(C)C)c2cc(OCCCO)ccc2N1C(=O)c1ccc2ccccc2n1,1.66 (inactive),-0.0518,3.64 (inactive),0.582 (inactive),0.0206 (inactive),-0.135 (inactive),0.276,-1.46 (inactive),0.892 (inactive),0.97,0.713,-0.177,0.592,0.143,0.263,2.53,1.59 (inactive),0.944,-0.67,0.59 (inactive)
O=C(OCc1ccccc1)C1=CCC2c3[nH]c4ccccc4c3C(=O)C1N2S(=O)(=O)c1ccccc1[N+](=O)[O-] (stereo not given),-1.33 (inactive),-0.192,7.08 (inactive),2.13 (inactive),0.105 (inactive),1.1 (inactive),-0.605,0.663 (inactive),-0.294 (inactive),-1.97,-0.725,-0.816,-0.267,-0.624,-0.286,-3.06,-4.43 (inactive),-1.14,-3.28,-0.311 (inactive)
COc1cc2c(cc1OC)CN(C(=O)[C@H]1[C@@H]3C(=O)O[C@@H](c4ccccc4)[C@@H](c4ccccc4)N3[C@@H](c3ccc(O)cc3)[C@]13C(=O)Nc1ccc(C#CCCO)cc13)CC2,0.675 (inactive),-0.147,1.06 (inactive),0.736 (inactive),1.15 (inactive),0.689 (inactive),0.503,1.38 (inactive),-0.0637 (inactive),1.08,0.0351,1.04,-0.162,-0.233,-1.46,-1.46,0.292 (inactive),-0.568,0.0874,0.125 (inactive)

# — PubChem BioAssay
